This passage reports Potency results from PubChem BioAssay (Tox21).

Values joined by “and” are separate entries in the source; they are usually repeats but may differ in a detail not shown here. Identical values can stand only once. Records with an inconclusive call do not appear. A call without a number means that no potency is given here. Active and inactive are the calls of the source. The call rests on the fitted dose curve; in most records, active means well fitted activation curve with a large enough effect in the repeat runs; inconclusive means weak or mixed curves; inactive means flat fitted curve, though single readings scatter.
Potency means the concentration at half of the fitted maximal effect.

This experiment in a line: A CellTox Green Cytotoxicity Assay to monitor cytotoxicity in HepG2 cells - 24 hour (AID 1224878). Further: nearly all actives have a fitted effect of over 45% in size. To be noted: CellTox Green fluorescence; series mostly up to 76.8 µM. An excerpt:
National Center for Advancing Translational Sciences [NCATS]
NIH Chemical Genomics Center [NCGC]
U.S. Environmental Protection Agency [EPA]
National Institutes of Environmental Health Sciences [NIEHS]
National Toxicology Program [NTP]
Cell-based models are critical for drug discovery. Determining the natural cytotoxic effects resulting from test compounds is an essential research activity. A CellTox Green Cytotoxicity Assay to monitor cytotoxicity in real time of continues cell culture during 40 hours of the compound treatment was used to screen Tox21 10K library compounds in HepG2 cells. CellTox Green Cytotoxicity Assay is a nonlytic, homogeneous, biofluorescent method to measure cytotoxicity in cell culture after experimental manipulation. The assay system uses a proprietary asymmetric cyanine dye that is excluded from viable cells but preferentially stains the dead cell's DNA. […] Viable cells produce no appreciable increases in fluorescence. Therefore, the fluorescence signal produced by the binding interaction with dead cell DNA is proportional to cytotoxicity.
The mixture of HepG2 cell suspension and reagents were dispensed at 600cells/6 ul/well in 1536-well tissue culture treated black solid bottom plates using a Multidrop dispenser. After the assay plates were incubated at a 37 C/5% CO2 incubator for 5 hours, 23 nL of compounds dissolved in DMSO, positive and negative controls was transferred to the assay plate by a pintool work station. The plates were incubated at 37 C for 40 hours. The fluorescence intensity were measured at 0h, 8h, 16h, 24h, 32h and 40h time points using ViewLux plate reader during compound treatment.
In the case of `CCOC(=O)c1cncn1C(C)c1ccccc1` (stereo not given), the Potency result is “inactive”. `CC(C)[C@@H](C(=O)O[C@@H](C#N)c1cccc(Oc2ccccc2)c1)c1ccc(Cl)cc1`: the Potency result was “inactive”. With `CCC1CCC(=O)O1` (stereo not given) the entry was “inactive”. With `CCOC(=O)NC(O)C(Cl)(Cl)Cl` (stereo not given) the entry was “inactive”; with `FC(F)OC(F)(F)C(F)Cl` (stereo not given), “inactive”; with `NC(=S)c1c(Cl)cccc1Cl`, “inactive”. The result for `Nc1ccc2c(c1)Cc1ccccc1-2` reads “inactive”; that for `C1CCNCC1`, “inactive”.

Consider `C[CH2][Hg][S]c1ccccc1C(=O)O`, for which the Potency is 5.49 µM (active) and 2.39 µM (active).

On to `C[N+](C)(C)CCOC(=O)C(O)(c1ccccc1)c1ccccc1`, for which the Potency result was “inactive”. Regarding `CC(Oc1cc(Cl)c(Cl)cc1Cl)C(=O)O` (stereo not given), the Potency entry is “inactive”. The result for `CCOP(=O)(O)C(N)=O` reads “inactive”; that for `CCCCCCCCCCCCN(C)C`, “inactive”. For the molecule `CC(CC(C(N)=O)(c1ccccc1)c1ccccc1)N(C)C` (stereo not given), the Potency entry is “inactive”. With `Cc1ccccc1` the entry was “inactive”; with `C#C[C@]1(O)CC[C@H]2[C@@H]3CCC4=CC(=O)CCC4=C3C=C[C@@]21CC`, “inactive”. `CCOc1cccc(C2(N3CCN(c4ccccc4)CC3)CCC(C)CC2)c1` (stereo not given): the Potency entry is “inactive”. With `CN1C[C@H](C(=O)N[C@]2(C)O[C@@]3(O)[C@@H]4CCCN4C(=O)[C@H](Cc4ccccc4)N3C2=O)C=C2c3cccc4[nH]cc(c34)C[C@H]21` the entry was “inactive”; with `CCCBr`, “inactive”. With `C#CC(O)(C=CCl)CC` (stereo not given) the entry was “inactive”. For `COc1ccccc1N1CCNCC1`, the Potency result was “inactive”. The result for `CC(O)CN1CCN(CC(=O)[O-])CCN(CC(=O)[O-])CCN(CC(=O)[O-])CC1.[Gd+3]` (stereo not given) reads “inactive”; that for `OCC1CO1` (stereo not given), 44.4 µM (active). With `CC[N+]1(CCOC(=O)C(O)(c2ccccc2)c2ccccc2)CCCCC1` the entry was “inactive”; with `CCCC1CCCCN1` (stereo not given), “inactive”. The result for `C[C@@H]1C[C@@H]([C@H](O)CC2CC(=O)NC(=O)C2)C(=O)[C@@H](C)C1` reads “inactive”; that for `O=C(O)C(F)(F)C(F)(F)C(F)(F)C(F)(F)C(F)(F)C(F)(F)C(F)(F)C(F)(F)F`, “inactive”.

Take `O=C(O)c1cc(I)cc(I)c1I`: the Potency result was “inactive”. The result for `COc1cc(C[C@@H](C)N)c(OC)cc1Br` reads “inactive”; that for `CCCSP(=S)(OCC)Oc1ccc(SC)cc1` (stereo not given), “inactive”; that for `C[Si](Cn1cncn1)(c1ccc(F)cc1)c1ccc(F)cc1`, 50.6 µM (active). The result for `CC(C)CCCCCCCOC(=O)c1ccccc1C(=O)OCCCCCCCC(C)C` reads “inactive”; that for `CCCCC(CC)CO[N+](=O)[O-]` (stereo not given), “inactive”. With `CN1CC[C@]23c4c5ccc(O)c4O[C@H]2[C@@H](O)C=C[C@H]3[C@H]1C5` the entry was “inactive”; with `O=C(O)CCCOc1ccc(Cl)cc1Cl`, “inactive”. `O=C1NC(=O)C(=O)C(=O)N1`: the Potency entry was “inactive”.

In the case of `C[C@H]1O[C@H](OC2[C@@H](O)[C@@H](O)C(O)[C@H](O)[C@H]2O)[C@@H](N)C[C@@H]1N=C(N)C(=O)O` (stereo not given in full), the Potency result is “inactive”. The result for `NCCc1cc(O)c(O)cc1O` reads “inactive”; that for `NP(N)(=O)NC(=O)c1ccc(F)cc1`, “inactive”. The result for `CCCCC1C(=O)NC(=O)N(C2CCCCC2)C1=O` (stereo not given) reads “inactive”.
